Measurements published in PubChem BioAssay (NCI).
Compounds without any hit were thinned out: in the full panel of roughly 83,000, 20% have a hit.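 Percent growth is the endpoint: 0 to 100 indicates growth inhibition (40 means 60% inhibition), 0 means no net growth, and negative values indicate cell death.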 Active and inactive are the calls of the source. The calls were made as follows: active = growth percent below 10; inactive = the rest.

tested on: COLO 205 colon; test: NCI-60 one-dose screen, 48 h (100 = growth as untreated, 0 = no growth, -100 = all killed); details: 10 µM unless noted

Question: How did the growth turn out when C[C@]12CC[C@@H]3c4cc(OC(F)F)c(O)cc4CC[C@H]3[C@@H]1CC[C@@H]2OS(N)(=O)=O was run?
Answer: The growth was 10.7% (inactive).

Question: With NCCCNc1nc2ccccc2c2c(=O)c3cccc(Cl)c3sc12 as the compound, how does the growth read?
Answer: Its growth is -50.6% (active).

Question: O=C(N=c1oc2ccccc2cc1-c1cc2ccccc2[nH]1)c1ccc(Cl)cc1 was tested. Which growth did it give?
Answer: Its growth is 69.7% (inactive).

Question: For CSc1n(Cc2ccc3ccccc3c2)c(C)c[n+]1Cc1ccc2ccccc2c1, which growth is on record?
Answer: The growth was -54.3% (active).

Question: With COC(=O)CCC1=C(C)C2=NC1=CC1=NC(=CC3=NC(=Cc4[nH]c(/c(=C(/C)O)c4C)=C2)C(C(C)=O)=C3C)C(C)=C1CCC(=O)OC as the compound, how does the growth read?
Answer: The growth was 111% (inactive).

Question: COc1ccc(Nc2nnc(SCc3ccccc3F)s2)cc1 was tested. Which growth did it give?
Answer: The growth was 114% (inactive).

Question: How did the growth turn out when O=C(N/N=C/C=C/c1ccc([N+](=O)[O-])o1)c1cc2ccccc2cc1O was run?
Answer: Its growth is -100% (active).

Question: Which growth does the source give for OC(COc1ccccc1Cl)COc1ccccc1Cl here?
Answer: The growth was 112% (inactive).

Question: For c1ccc(-c2nc([P+](c3ccccc3)(c3ccccc3)c3ccccc3)c(N3CCOCC3)o2)cc1, which growth is on record?
Answer: Its growth is -64.5% (active).

Question: With O=C1CCc2c(sc3[nH]c(=S)n(-c4ccc(OC(F)(F)F)cc4)c(=O)c23)C1 as the compound, how does the growth read?
Answer: The growth was 99.2% (inactive).

Question: With O=C(Nc1ccc(Cl)cc1)Nc1ccc(Cl)c(C(F)(F)F)c1 as the compound, how does the growth read?
Answer: Its growth is -73.8% (active).

Question: With COc1ccc(C2CC(c3cccc(OC)c3)=NN2C(=O)c2cc(OC)c(OC)c(OC)c2)cc1 (centres undefined) as the compound, how does the growth read?
Answer: The growth was -1.64% (active).

Question: For CCOC(=O)C/C(C)=N\NC(=O)c1ccncc1, which growth is on record?
Answer: The growth was 124% (inactive).

Question: Which growth does the source give for COc1ccc2oc3c(C)c4c(c(C)c3c2c1)C(=O)N(Cc1ccccc1)C4=O here?
Answer: Its growth is 84.7% (inactive).

Question: With CC(C)=C[C@@H]1c2c(c3ccccc3n(C)c2=O)O[C@H]2c3c(c4ccccc4n(C)c3=O)OC(C)(C)[C@@H]12 as the compound, how does the growth read?
Answer: The growth was 95.3% (inactive).

Question: For Cc1ccc(NCCN(C)C)c2c(=O)c3ccccc3sc12, which growth is on record?
Answer: The growth was -53.5% (active).

Question: C=C1C(=O)O[C@H]2[C@H]1CC/C(COC(=O)C(=O)c1c[nH]c3ccccc13)=C\CC[C@@]1(C)O[C@@H]21 was tested. Which growth did it give?
Answer: The growth was -62.2% (active).

Question: With Oc1ccc(CN2CCC(N3CCOCC3)CC2)c2cccnc12 as the compound, how does the growth read?
Answer: Its growth is 104% (inactive).

Question: Which growth does the source give for O=C1CCC2=C3C4CCCCC4C(=O)C4CCCC(OC2C1)C34 (centres undefined) here?
Answer: Its growth is 75.3% (inactive).

Question: With Cc1cc(=O)[nH]c(N=Nc2c(O)[nH]c3ccccc23)n1 as the compound, how does the growth read?
Answer: The growth was 89.5% (inactive).

Question: How did the growth turn out when COc1cc(/C=C/C(=O)N2CCN(C(=O)c3cc(OC)c(OC)c(OC)c3)CC2)ccc1OCCCN1C(=O)c2cccc3cccc(c23)C1=O was run?
Answer: Its growth is 116% (inactive).

Question: With Cc1ccc(S(=O)(=O)N/N=C\c2cc(Cl)ccc2O)cc1 as the compound, how does the growth read?
Answer: The growth was 96.9% (inactive).

Question: COc1cc(OC)cc(C2CC(=O)Nc3c2c(C)nn3-c2nc3ccccc3[nH]2)c1 (centres undefined) was tested. Which growth did it give?
Answer: The growth was 51.4% (inactive).

Question: With Cc1ccc(S(=O)(=O)n2cc(CNc3ccc(N4CCOCC4=O)cc3)c3ccccc32)cc1 as the compound, how does the growth read?
Answer: Its growth is 85.1% (inactive).

Question: CC1O[C@@H](OC2[C@H](OC(=O)/C=C/c3ccc(O)c(O)c3)C(COC3O[C@H](C)C(O)C(O)[C@@H]3O)O[C@@H](OCCc3ccc(O)c(O)c3)[C@H]2O)[C@@H](O)C(O)[C@H]1O (some centres undefined) was tested. Which growth did it give?
Answer: The growth was 104% (inactive).

Question: Which growth does the source give for CS(=O)c1cccc(-c2ccc3nc(N)n(-c4ccc(C(F)(F)F)cc4)c(=O)c3c2)c1 (centres undefined) here?
Answer: The growth was 105% (inactive).

Question: How did the growth turn out when CCOc1ccccc1-n1c(CN2CCN(C(=O)COc3ccc(CNCCCCCCN4C5CCCC4CC(OC(=O)Nc4cc(C)ccc4OC)C5)cc3)CC2)nc2ccccc2c1=O (centres undefined) was run?
Answer: The growth was -85.1% (active).

Question: O=C(O)CN1C(=O)CCC1=O was tested. Which growth did it give?
Answer: The growth was 118% (inactive).

Question: For Cc1cccc(NC(=O)CSc2nc3ccccc3[nH]2)c1, which growth is on record?
Answer: The growth was 110% (inactive).
